# Paper PMC7819943, “Rice protein-binding microarrays: a tool to detect cis-acting elements near promoter regions in rice”
# The full ranking holds about 68,000 sequences; the median of “fluorescence intensity (a.u.)” is about 9,100, and the highest 2% start at about 16,000. Only a selection was taken, and the highest values are over-represented in it overall.
# Molecular target: OsWRKY34 (Oryza sativa, UniProt Q0JBA9 1-250)
# Assay: protein-binding microarray (RPBM); PBS, 2% BSA, 51.3 ng/ul salmon testes DNA, 50 uM zinc acetate, 200 nM TF, 25 C, 1 h; high values mean tight binding
# Settings: protein: recombinant; tags: N-terminal polyhistidine and DsRed monomer fusion (pET32a); label: CyDye5-dUTP incorporated in the synthesized complementary strand; 3' TTTTT single-stranded linker to array surface; dsDNA, one strand shown
# Method in brief: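 The binding signal is fluorescence intensity per feature, in arbitrary units, read on an Axon 4000B scanner. Polyhistidine- and DsRed-tagged transcription factors (N-terminal fusions) from E. coli BL21-CodonPlus were purified on Ni–NTA and applied at 200 nM for 1 h at 25 °C to a double-stranded, BSA-blocked custom Agilent array in buffer with 50 µM zinc acetate.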
# OsWRKY34, sequence (Q0JBA9 entry or part of it): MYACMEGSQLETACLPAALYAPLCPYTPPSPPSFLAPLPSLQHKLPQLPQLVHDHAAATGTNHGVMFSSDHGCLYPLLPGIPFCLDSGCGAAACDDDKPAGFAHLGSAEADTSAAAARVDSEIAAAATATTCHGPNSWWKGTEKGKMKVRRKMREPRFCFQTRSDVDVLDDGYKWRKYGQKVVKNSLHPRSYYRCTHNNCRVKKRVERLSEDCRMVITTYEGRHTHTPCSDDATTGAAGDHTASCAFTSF
row,Sequence,binding signal
1,TCTATTGGGGCGGGGTGTGGTAAGGAAATTACAGTTTGCACGGAGTCACCTAGTGCAG,17700 fluorescence intensity (a.u.)
2,GGTGAGCTCTCTTTAATGCATATACACAGCAGCCTATTGCCGGAGTCACCTAGTGCAG,8440 fluorescence intensity (a.u.)
3,GGGGCGGCAGTGGATGGCGGTTGGGCGGCGGTGCGGGGAGCGGAGTCACCTAGTGCAG,12200 fluorescence intensity (a.u.)
4,TTTTCATCTGAGCTTATGTTCCAACTTTTATTTTTAATCACGGAGTCACCTAGTGCAG,8780 fluorescence intensity (a.u.)
5,CTCGTTATATCTATTATAAATTTTTTAATATACATGTTATCGGAGTCACCTAGTGCAG,9040 fluorescence intensity (a.u.)
6,TACACCCTTGGGCCCACCTGTCAACCTCTCACCCTATATTCGGAGTCACCTAGTGCAG,11900 fluorescence intensity (a.u.)
7,ATATTGGTGGGCGCGGATTTTAATAGGTGGGCGGTGGATTCGGAGTCACCTAGTGCAG,8430 fluorescence intensity (a.u.)
8,ATACTTAATTAATCATTCGCTAATGGACCACTCTGTTTTCCGGAGTCACCTAGTGCAG,8430 fluorescence intensity (a.u.)
9,TTTACATCTAATATTTTTTATTTGGGGTTCAGCGGGCATTCGGAGTCACCTAGTGCAG,11100 fluorescence intensity (a.u.)
10,CGGAGGCGAGTGGGTGGGTGGTGGTCCAGTGCGGTGGTGCCGGAGTCACCTAGTGCAG,9800 fluorescence intensity (a.u.)
11,GTTGGTGTCCATCCGTTTCCGAGCCATTTTCATCCCTAATCGGAGTCACCTAGTGCAG,11600 fluorescence intensity (a.u.)
12,CTTTTTTTTAATGTATTGATGCTTCTTTTCTAGTTTGTACCGGAGTCACCTAGTGCAG,9060 fluorescence intensity (a.u.)
13,TTTTTTTTTCCTTTTGCTGACATGCATTATGTTTTCTATTCGGAGTCACCTAGTGCAG,10000 fluorescence intensity (a.u.)
14,TCGGTTTTTACTGCTTCCATCAGACGTCGGTCTGTTTTCGCGGAGTCACCTAGTGCAG,9470 fluorescence intensity (a.u.)
15,TCCGGAGTCTGCACCCATCTTCCCCACGTGCGCGCCCATCCGGAGTCACCTAGTGCAG,8980 fluorescence intensity (a.u.)
16,ATTGTCTTGGCTGCTGTCTTTATAGTATTCACTCATCTGCCGGAGTCACCTAGTGCAG,18500 fluorescence intensity (a.u.)
17,GATTCTACTGCCCCGTTGACTAATTGTCTTCGTCAGGATCCGGAGTCACCTAGTGCAG,17900 fluorescence intensity (a.u.)
18,TTTTCGTGTTCGGGTTTGGGTTTGAGTGCCGCATCTGCAACGGAGTCACCTAGTGCAG,21500 fluorescence intensity (a.u.)
19,GACCTGTCTACCGCCGCCCTAGTGACTAATGTTGACCACACGGAGTCACCTAGTGCAG,12000 fluorescence intensity (a.u.)
20,TATATATATATATATATATATATATAGAAATTAAGTCAAACGGAGTCACCTAGTGCAG,8940 fluorescence intensity (a.u.)
21,GTGGGTGGAGGAAGCGGATAGGGAGAGGGGTGTGGGGCGGCGGAGTCACCTAGTGCAG,16000 fluorescence intensity (a.u.)

row,Sequence,binding signal
1,TCCTCGCCGACGGCGTGCCGGCTCACGTTGCACCTCACCGCGGAGTCACCTAGTGCAG,8210 fluorescence intensity (a.u.)
2,CCGTTGACTTTTTAGTACGTGTTTGATTCATTCTTAAATACGGAGTCACCTAGTGCAG,16200 fluorescence intensity (a.u.)
3,CCACTCACCACGCGCGCTGCCCGCTTGCCTCCTCTGCCCACGGAGTCACCTAGTGCAG,10200 fluorescence intensity (a.u.)
4,TCTGCTTCACTGTATTTTTGTCCAACAATTCCATGACATGCGGAGTCACCTAGTGCAG,8550 fluorescence intensity (a.u.)
5,GTCCTGCTACGCATACTCTCCCCTCTGACTCTTTGCGCCACGGAGTCACCTAGTGCAG,8250 fluorescence intensity (a.u.)
6,CCGCTCTGATTCGCAAACTATAACACCAAACAAACGGGCGCGGAGTCACCTAGTGCAG,20100 fluorescence intensity (a.u.)
7,CGACTTGTTGCCTCAAACAATTCCTGGTTATAAAACACCACGGAGTCACCTAGTGCAG,35500 fluorescence intensity (a.u.)
8,GCTTCCTTGTCCGATTTGGTGGTTGATTCGTGTTTTTGCTCGGAGTCACCTAGTGCAG,9300 fluorescence intensity (a.u.)
9,CGTTGACTTTTCTAAACATGTTTGACCGTTCGTCTTATTCCGGAGTCACCTAGTGCAG,28400 fluorescence intensity (a.u.)
10,TGGTGGGCGGTGGAGTTATTTTCTTAATAGAGCATTGAGACGGAGTCACCTAGTGCAG,23900 fluorescence intensity (a.u.)
11,ACCATCTTTTAAATCAGACCTCTCACCAATTTTGATATTTCGGAGTCACCTAGTGCAG,8230 fluorescence intensity (a.u.)
12,TAACAGTTGACACAGGGAGCGGAGGGGCAGCTTGGTCATTCGGAGTCACCTAGTGCAG,8420 fluorescence intensity (a.u.)
13,ACTCCATTTACGGGCAACTCTTGCTTGCGCAACGGGCCTTCGGAGTCACCTAGTGCAG,8790 fluorescence intensity (a.u.)
14,CCTCCTTTCCTAAATATTTGACGCCGTTGACTTTTTTAAACGGAGTCACCTAGTGCAG,13500 fluorescence intensity (a.u.)
15,GCCATGGGGTTGACTCTCTGGGTGTTCTTGGTTTCTTGGCCGGAGTCACCTAGTGCAG,10500 fluorescence intensity (a.u.)
16,ATTGACTTTTTCTTACACTGTTTAACCATTCGTCTTATTCCGGAGTCACCTAGTGCAG,14000 fluorescence intensity (a.u.)
17,AACATAACTGTCTTCTTCCATTTGTATGTCATGTTTCTGTCGGAGTCACCTAGTGCAG,10700 fluorescence intensity (a.u.)
18,GGGGCTGCTTGGGCTTGTGTTGTTTTTTTGGCAGATGCATCGGAGTCACCTAGTGCAG,19100 fluorescence intensity (a.u.)
19,GACCTTTTTTTCTTTTCTTCTTTGTTCTTTGTTGTTCTCTCGGAGTCACCTAGTGCAG,10700 fluorescence intensity (a.u.)
20,CAGTGTCCGTTTTCTCCGACAAACTCGGCGTGGCCACAGTCGGAGTCACCTAGTGCAG,9840 fluorescence intensity (a.u.)
21,TCTGTGTTGGCGAGAGTTGGTGTCTGGAATTGGGCTTGGTCGGAGTCACCTAGTGCAG,9200 fluorescence intensity (a.u.)

row,Sequence,binding signal
1,CTGCTTCTTTTGTTTGGTTGGTTTCAGGGCTTCGTGGCCACGGAGTCACCTAGTGCAG,17800 fluorescence intensity (a.u.)
2,AAACTAATTTTCTGTGACACTTCCAAGTGCATACCGGAGTCGGAGTCACCTAGTGCAG,8660 fluorescence intensity (a.u.)
3,CTAACCTGGACCGTCCATCCGCGCGAAGTTTTCTCCACCGCGGAGTCACCTAGTGCAG,9060 fluorescence intensity (a.u.)
4,TGTAGTCCCGCGTCGCACGGCATCCGGCCGGCCTCTCCTACGGAGTCACCTAGTGCAG,8760 fluorescence intensity (a.u.)
5,ACCATAAAGCCAAGTTTCATCCATAATCCTTATTTTTCATCGGAGTCACCTAGTGCAG,8670 fluorescence intensity (a.u.)
6,AGCGATACTCTACTGCTACCTTGTCCCAACATGCTGGGCTCGGAGTCACCTAGTGCAG,8260 fluorescence intensity (a.u.)
7,ATCCATCCGAGCTCTCTCTCTCTCTCTGTCTTCTCTCTACCGGAGTCACCTAGTGCAG,10700 fluorescence intensity (a.u.)
8,TGCTGTCGTATACTAGAAGCTGATGCTTTTCTTGCTTAGTCGGAGTCACCTAGTGCAG,8940 fluorescence intensity (a.u.)
9,TTTTGGTGGGTGGGTTTGGGACGTTGGATTGGTGGTGGACCGGAGTCACCTAGTGCAG,12600 fluorescence intensity (a.u.)
10,TAGTTCATCCTTGACATCAAGTGGGTTGCTAGTCTCATTCCGGAGTCACCTAGTGCAG,9450 fluorescence intensity (a.u.)
11,TCTTTTTGTTTGACTTTTTTAAAACCACAGGTCACCCTTACGGAGTCACCTAGTGCAG,14800 fluorescence intensity (a.u.)
12,ATTTGATACTTCTCTCGCCTTTCTTTATTATTCTCCCGCTCGGAGTCACCTAGTGCAG,8420 fluorescence intensity (a.u.)
13,CTTCTTCCACTTGAAGCTTTTTCTCTCTTGGTCTTATCCTCGGAGTCACCTAGTGCAG,9690 fluorescence intensity (a.u.)
14,AGATTTTGGGTGTGTTTGGTTGCTTGCATTGTTTTAGTCTCGGAGTCACCTAGTGCAG,9320 fluorescence intensity (a.u.)
15,AATTTCGGAAGGGTTGGTTTAGGCAGTAATATTCTCCATTCGGAGTCACCTAGTGCAG,8280 fluorescence intensity (a.u.)
16,ACTCACGCTTTAACACCAGGAATCTTATCTCTATCTCATCCGGAGTCACCTAGTGCAG,8460 fluorescence intensity (a.u.)
17,TTACCATGGTGCATTTACGGCTGTGATCGCTTTGTTGTACCGGAGTCACCTAGTGCAG,9370 fluorescence intensity (a.u.)
18,ATCAAAGTTGCTGGGGTTAATTTGGGTTCTTGGTTGTGAACGGAGTCACCTAGTGCAG,15600 fluorescence intensity (a.u.)
19,TGGTTTTTCATTTTGTGTGCGTGTGCACGTTTGTGTGGGGCGGAGTCACCTAGTGCAG,12700 fluorescence intensity (a.u.)
20,CCTCATCACAAAATGTTTGACGCTGTTGACTTTTTTAAAACGGAGTCACCTAGTGCAG,15900 fluorescence intensity (a.u.)
21,CAACATACAGGGAGTTTTTACCGGCCGCCCTCTACTCTCACGGAGTCACCTAGTGCAG,9800 fluorescence intensity (a.u.)

row,Sequence,binding signal
1,AGGTTCACAATCTATCCGACTTTTGATTTTCTTTCAATTCCGGAGTCACCTAGTGCAG,9110 fluorescence intensity (a.u.)
2,TTGACGCCGTTGACTTTTTAGTACATGTTTGACCATTCGTCGGAGTCACCTAGTGCAG,49900 fluorescence intensity (a.u.)
3,CAATTTCGAGCTTCGTATCAGCATATGCTATTCCCTATTGCGGAGTCACCTAGTGCAG,10500 fluorescence intensity (a.u.)
4,TTTCATGTTCGTGAAAATTATACATTTTATATGCGCCTTTCGGAGTCACCTAGTGCAG,8720 fluorescence intensity (a.u.)
5,TGTTGACTTTTGGATACATGTTTGACAATTCGTCTTATTTCGGAGTCACCTAGTGCAG,14700 fluorescence intensity (a.u.)
6,GACAATTTCTTTTTCCGATGGGATTTTAGTTTTTTGTTTTCGGAGTCACCTAGTGCAG,9700 fluorescence intensity (a.u.)
7,AACCCACCTATCTTGTTTTCCACGTGTACGCTTTTCAAACCGGAGTCACCTAGTGCAG,19200 fluorescence intensity (a.u.)
8,ACACAGGCAGCAGTAGCACCTCGATCCATCTACCATTTTACGGAGTCACCTAGTGCAG,10200 fluorescence intensity (a.u.)
9,AGTGTCTTTGACTTTTTGTTTGTAACGTTTGACCATTCGTCGGAGTCACCTAGTGCAG,21900 fluorescence intensity (a.u.)
10,CCACACCACCGTCCCCTCGCTGCCTGCCTCCACCTCACCTCGGAGTCACCTAGTGCAG,8950 fluorescence intensity (a.u.)
11,CATTCTCTTCTCAACCAATAACAACTCTTCCACCATTCACCGGAGTCACCTAGTGCAG,9540 fluorescence intensity (a.u.)
12,AGGAGGAGGAGGAGGAGGAGGAGGAGGCGGTGGGAGGGATCGGAGTCACCTAGTGCAG,14800 fluorescence intensity (a.u.)
13,CATTCCTATCAAAATCCTACGTTTTTCCTATTCCTACGTTCGGAGTCACCTAGTGCAG,9840 fluorescence intensity (a.u.)
14,CCTCATGATGATGCCGAACGTCTCGACATTGACCGCGCCCCGGAGTCACCTAGTGCAG,9370 fluorescence intensity (a.u.)
15,TTAGATTTTTCTTACAACCATTTGCATTGATTTTTTTTTTCGGAGTCACCTAGTGCAG,8960 fluorescence intensity (a.u.)
16,ATAGTACGAATGGTTAGCCCAAAAGTCAGTGTCTTCATTCCGGAGTCACCTAGTGCAG,10300 fluorescence intensity (a.u.)
17,CTACTACTCTTTTCTCAGAGCTAGTGAGGGGCGGGCGGGCCGGAGTCACCTAGTGCAG,17500 fluorescence intensity (a.u.)
18,TTGGGAGGGTTTTTCACGTTAAATCTCGTGTCTTCTGTAACGGAGTCACCTAGTGCAG,29500 fluorescence intensity (a.u.)
19,GCTTTATCGTGCAAACACCTAAGCTGATAAAGGCAAAGGTCGGAGTCACCTAGTGCAG,23200 fluorescence intensity (a.u.)
20,TAATGTCCCTATTTTGTTATAGTGTTCCTCCAATAATCTGCGGAGTCACCTAGTGCAG,8290 fluorescence intensity (a.u.)
21,TTCCCCATGTTTTTTTGCCCACTAACTCACTAGCCACCACCGGAGTCACCTAGTGCAG,10700 fluorescence intensity (a.u.)
